ChEMBL document CHEMBL1961873, “Compounds: GSK PKIS; Assays: Nanosyn kinase panel” (2012)

How the values were obtained:
[1] = target: Ribosomal protein S6 kinase alpha-6 (Homo sapiens) (UniProt Q9UK32); conditions: at 1 µM;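 further: each value is a mean inhibition of RSK4 from a GSK PKIS panel screen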
[2] = target: T1, Serine/threonine-protein kinase Sgk1 (Homo sapiens) (UniProt O00141); conditions: at 0.1 µM
T1 sequence (whole entry): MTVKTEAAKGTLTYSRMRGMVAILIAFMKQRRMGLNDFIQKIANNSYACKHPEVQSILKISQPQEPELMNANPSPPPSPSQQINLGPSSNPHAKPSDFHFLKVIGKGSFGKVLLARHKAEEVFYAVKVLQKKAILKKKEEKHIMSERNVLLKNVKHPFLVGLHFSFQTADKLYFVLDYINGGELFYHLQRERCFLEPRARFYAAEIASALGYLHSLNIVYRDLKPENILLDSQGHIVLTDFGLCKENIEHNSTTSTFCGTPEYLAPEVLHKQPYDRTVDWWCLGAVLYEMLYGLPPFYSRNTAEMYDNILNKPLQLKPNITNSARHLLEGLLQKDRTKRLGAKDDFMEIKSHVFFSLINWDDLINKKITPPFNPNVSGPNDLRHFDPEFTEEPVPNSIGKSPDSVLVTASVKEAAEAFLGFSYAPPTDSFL

[3] = target: T1, Serine/threonine-protein kinase Sgk1 (Homo sapiens); conditions: at 1 µM
[4] = target: T2, Serine/threonine-protein kinase Sgk2 (Homo sapiens) (UniProt Q9HBY8); conditions: at 0.1 µM
T2 sequence (whole entry): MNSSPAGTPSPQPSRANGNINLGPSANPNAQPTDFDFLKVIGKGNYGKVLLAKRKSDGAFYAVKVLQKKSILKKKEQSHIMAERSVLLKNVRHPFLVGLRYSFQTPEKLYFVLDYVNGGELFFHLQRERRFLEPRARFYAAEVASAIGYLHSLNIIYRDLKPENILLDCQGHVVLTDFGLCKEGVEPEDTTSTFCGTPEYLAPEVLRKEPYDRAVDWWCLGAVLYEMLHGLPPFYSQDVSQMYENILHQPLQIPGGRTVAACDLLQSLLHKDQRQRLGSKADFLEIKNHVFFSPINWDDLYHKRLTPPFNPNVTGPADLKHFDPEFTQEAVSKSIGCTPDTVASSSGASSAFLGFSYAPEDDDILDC

[5] = target: T2, Serine/threonine-protein kinase Sgk2 (Homo sapiens); conditions: at 1 µM
[6] = target: T3, Serine/threonine-protein kinase Sgk3 (Homo sapiens) (UniProt Q96BR1); conditions: at 0.1 µM
T3 sequence (whole entry): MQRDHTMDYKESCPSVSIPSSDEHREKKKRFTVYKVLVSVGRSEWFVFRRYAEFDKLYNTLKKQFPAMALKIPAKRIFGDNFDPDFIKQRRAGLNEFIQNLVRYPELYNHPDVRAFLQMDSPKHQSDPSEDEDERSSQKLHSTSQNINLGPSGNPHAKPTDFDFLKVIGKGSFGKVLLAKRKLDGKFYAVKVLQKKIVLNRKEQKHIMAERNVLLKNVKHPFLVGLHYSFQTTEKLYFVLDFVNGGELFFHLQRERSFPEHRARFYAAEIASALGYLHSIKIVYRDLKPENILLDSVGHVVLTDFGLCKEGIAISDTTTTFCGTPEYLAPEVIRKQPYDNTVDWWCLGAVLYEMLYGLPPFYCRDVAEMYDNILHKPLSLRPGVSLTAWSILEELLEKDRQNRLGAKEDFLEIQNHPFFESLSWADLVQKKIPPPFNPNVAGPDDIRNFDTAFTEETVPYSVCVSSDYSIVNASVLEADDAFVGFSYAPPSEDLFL

[7] = target: T3, Serine/threonine-protein kinase Sgk3 (Homo sapiens); conditions: at 1 µM
[8] = target: 5'-AMP-activated protein kinase catalytic subunit alpha-1 (Homo sapiens) (UniProt Q13131); conditions: at 0.1 µM
Chain of 5'-AMP-activated protein kinase catalytic subunit alpha-1 (Homo sapiens) (Q13131 whole entry, looked up): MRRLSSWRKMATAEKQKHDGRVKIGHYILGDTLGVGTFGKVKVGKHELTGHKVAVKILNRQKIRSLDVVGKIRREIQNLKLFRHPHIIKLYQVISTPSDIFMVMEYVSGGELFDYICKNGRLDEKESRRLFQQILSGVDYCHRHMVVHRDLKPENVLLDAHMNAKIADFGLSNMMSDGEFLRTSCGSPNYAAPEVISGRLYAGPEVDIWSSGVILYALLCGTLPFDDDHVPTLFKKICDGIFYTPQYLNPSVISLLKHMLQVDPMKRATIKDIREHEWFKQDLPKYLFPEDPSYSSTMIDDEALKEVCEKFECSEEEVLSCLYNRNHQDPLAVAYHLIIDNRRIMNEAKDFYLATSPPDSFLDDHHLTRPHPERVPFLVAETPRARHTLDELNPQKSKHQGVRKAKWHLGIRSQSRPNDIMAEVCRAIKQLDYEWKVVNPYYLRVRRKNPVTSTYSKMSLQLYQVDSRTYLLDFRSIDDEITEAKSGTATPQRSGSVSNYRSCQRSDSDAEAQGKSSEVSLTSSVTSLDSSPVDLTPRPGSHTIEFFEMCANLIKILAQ

[9] = target: 5'-AMP-activated protein kinase catalytic subunit alpha-1 (Homo sapiens) (UniProt Q13131); conditions: at 1 µM
[10] = target: 5'-AMP-activated protein kinase catalytic subunit alpha-2 (Homo sapiens) (UniProt P54646); conditions: at 0.1 µM
Chain of 5'-AMP-activated protein kinase catalytic subunit alpha-2 (Homo sapiens) (P54646 whole entry, looked up): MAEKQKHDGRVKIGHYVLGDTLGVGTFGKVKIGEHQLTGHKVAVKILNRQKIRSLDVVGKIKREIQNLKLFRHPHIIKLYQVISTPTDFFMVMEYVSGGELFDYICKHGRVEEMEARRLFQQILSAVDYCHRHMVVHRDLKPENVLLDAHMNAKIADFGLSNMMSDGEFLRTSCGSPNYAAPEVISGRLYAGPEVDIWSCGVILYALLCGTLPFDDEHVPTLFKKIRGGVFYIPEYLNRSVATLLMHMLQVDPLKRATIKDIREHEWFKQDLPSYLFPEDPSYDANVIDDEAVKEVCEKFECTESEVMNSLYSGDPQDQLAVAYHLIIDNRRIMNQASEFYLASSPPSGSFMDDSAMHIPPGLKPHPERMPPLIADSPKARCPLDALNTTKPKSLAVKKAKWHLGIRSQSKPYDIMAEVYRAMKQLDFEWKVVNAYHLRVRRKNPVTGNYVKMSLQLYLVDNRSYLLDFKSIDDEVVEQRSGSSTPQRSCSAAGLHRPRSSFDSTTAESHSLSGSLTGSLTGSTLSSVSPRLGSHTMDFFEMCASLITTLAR

[11] = target: 5'-AMP-activated protein kinase catalytic subunit alpha-2 (Homo sapiens) (UniProt P54646); conditions: at 1 µM
[12] = target: T4, NUAK family SNF1-like kinase 1 (Homo sapiens) (UniProt O60285); conditions: at 0.1 µM
T4 sequence (whole entry): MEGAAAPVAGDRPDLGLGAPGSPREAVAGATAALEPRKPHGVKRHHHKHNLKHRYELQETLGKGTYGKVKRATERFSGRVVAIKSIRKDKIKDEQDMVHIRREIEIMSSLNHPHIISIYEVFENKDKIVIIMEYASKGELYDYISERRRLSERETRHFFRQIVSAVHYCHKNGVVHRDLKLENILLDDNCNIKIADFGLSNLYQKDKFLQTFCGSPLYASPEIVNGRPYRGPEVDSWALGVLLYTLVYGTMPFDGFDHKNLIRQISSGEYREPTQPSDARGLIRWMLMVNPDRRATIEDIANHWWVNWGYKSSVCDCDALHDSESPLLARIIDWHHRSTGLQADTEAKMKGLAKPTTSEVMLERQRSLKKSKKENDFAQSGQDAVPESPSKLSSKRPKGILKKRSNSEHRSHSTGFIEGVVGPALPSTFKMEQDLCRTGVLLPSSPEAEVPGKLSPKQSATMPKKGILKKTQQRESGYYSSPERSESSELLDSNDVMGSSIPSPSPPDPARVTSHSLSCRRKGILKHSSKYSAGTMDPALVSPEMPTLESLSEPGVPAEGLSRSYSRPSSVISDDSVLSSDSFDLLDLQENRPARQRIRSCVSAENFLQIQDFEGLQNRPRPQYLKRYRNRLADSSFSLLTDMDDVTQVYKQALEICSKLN

[13] = target: T4, NUAK family SNF1-like kinase 1 (Homo sapiens); conditions: at 1 µM
[14] = target: T5, Serine/threonine-protein kinase BRSK1 (Homo sapiens) (UniProt Q8TDC3); conditions: at 0.1 µM
T5 sequence (whole entry): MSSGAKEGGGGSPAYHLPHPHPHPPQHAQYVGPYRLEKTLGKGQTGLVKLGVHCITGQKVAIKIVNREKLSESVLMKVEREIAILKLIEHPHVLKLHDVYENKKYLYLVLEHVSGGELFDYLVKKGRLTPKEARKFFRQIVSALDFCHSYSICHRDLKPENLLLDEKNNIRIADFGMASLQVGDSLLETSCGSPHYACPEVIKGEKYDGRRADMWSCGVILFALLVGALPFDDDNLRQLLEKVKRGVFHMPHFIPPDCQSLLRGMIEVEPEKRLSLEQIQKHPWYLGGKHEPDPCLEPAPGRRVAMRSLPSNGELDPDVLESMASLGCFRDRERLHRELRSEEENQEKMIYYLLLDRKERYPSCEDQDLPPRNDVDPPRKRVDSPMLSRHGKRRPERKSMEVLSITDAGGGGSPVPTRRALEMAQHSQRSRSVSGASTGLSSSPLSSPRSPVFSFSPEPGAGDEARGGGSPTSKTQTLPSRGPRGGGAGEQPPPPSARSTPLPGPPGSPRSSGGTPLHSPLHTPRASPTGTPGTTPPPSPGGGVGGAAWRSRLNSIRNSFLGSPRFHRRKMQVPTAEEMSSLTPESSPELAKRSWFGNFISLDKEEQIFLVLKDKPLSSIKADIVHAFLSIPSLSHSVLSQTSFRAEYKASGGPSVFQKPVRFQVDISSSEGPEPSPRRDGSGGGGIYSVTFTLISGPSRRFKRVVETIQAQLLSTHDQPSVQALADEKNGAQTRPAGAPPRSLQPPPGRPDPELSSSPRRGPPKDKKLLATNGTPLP

[15] = target: T5, Serine/threonine-protein kinase BRSK1 (Homo sapiens); conditions: at 1 µM
[16] = target: T6, Serine/threonine-protein kinase BRSK2 (Homo sapiens) (UniProt Q8IWQ3); conditions: at 0.1 µM
T6 sequence (whole entry): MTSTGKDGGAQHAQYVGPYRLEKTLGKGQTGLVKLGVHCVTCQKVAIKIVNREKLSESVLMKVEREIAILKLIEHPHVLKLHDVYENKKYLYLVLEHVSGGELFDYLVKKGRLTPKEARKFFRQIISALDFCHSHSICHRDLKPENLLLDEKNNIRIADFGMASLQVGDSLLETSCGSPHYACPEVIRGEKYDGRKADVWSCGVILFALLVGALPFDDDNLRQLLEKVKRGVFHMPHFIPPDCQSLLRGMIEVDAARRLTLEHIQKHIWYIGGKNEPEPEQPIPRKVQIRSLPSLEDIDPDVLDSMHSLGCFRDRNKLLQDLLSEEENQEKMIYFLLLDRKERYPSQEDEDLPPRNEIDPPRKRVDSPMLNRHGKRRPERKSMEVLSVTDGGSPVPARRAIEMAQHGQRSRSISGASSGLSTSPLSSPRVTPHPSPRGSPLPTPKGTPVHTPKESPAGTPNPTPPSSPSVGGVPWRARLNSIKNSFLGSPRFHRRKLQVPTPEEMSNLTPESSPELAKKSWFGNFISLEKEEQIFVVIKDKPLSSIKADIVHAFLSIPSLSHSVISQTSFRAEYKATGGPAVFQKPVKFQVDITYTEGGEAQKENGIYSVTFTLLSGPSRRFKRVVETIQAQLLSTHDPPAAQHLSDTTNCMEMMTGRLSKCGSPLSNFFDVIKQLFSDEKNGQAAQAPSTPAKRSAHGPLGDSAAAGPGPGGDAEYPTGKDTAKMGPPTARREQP

[17] = target: T6, Serine/threonine-protein kinase BRSK2 (Homo sapiens); conditions: at 1 µM
[18] = target: Calcium/calmodulin-dependent protein kinase type 1D (Homo sapiens) (UniProt Q8IU85); conditions: at 0.1 µM
Chain of Calcium/calmodulin-dependent protein kinase type 1D (Homo sapiens) (Q8IU85 whole entry, looked up): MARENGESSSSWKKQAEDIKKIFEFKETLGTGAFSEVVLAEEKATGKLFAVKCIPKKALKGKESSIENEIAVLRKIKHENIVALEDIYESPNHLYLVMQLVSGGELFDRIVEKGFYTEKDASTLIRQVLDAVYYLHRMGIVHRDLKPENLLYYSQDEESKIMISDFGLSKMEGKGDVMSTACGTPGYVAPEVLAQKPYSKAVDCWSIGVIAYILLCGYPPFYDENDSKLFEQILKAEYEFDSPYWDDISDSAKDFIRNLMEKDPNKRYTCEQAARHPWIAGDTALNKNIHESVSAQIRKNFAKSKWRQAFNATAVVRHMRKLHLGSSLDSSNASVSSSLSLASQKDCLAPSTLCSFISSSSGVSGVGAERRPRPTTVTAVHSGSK

[19] = target: Calcium/calmodulin-dependent protein kinase type 1D (Homo sapiens) (UniProt Q8IU85); conditions: at 1 µM
[20] = target: Calcium/calmodulin-dependent protein kinase type II subunit alpha (Homo sapiens) (UniProt Q9UQM7); conditions: at 0.1 µM;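 further: reported values are averages (mean inhibition of CAMK2A)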
Chain of Calcium/calmodulin-dependent protein kinase type II subunit alpha (Homo sapiens) (Q9UQM7 whole entry): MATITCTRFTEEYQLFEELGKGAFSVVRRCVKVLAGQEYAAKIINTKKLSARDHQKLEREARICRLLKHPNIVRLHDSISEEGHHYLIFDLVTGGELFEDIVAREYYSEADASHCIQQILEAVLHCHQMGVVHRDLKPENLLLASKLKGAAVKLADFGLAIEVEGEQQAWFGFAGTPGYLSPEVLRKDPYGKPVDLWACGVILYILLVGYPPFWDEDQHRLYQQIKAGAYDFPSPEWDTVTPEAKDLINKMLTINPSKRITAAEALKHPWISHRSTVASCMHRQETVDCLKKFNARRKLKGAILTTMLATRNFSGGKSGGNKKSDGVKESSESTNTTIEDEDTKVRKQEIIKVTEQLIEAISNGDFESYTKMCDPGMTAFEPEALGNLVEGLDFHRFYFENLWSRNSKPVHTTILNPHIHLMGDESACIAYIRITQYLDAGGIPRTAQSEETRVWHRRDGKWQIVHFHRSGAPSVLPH

Chain of Ribosomal protein S6 kinase alpha-6 (Homo sapiens) (Q9UK32 whole entry): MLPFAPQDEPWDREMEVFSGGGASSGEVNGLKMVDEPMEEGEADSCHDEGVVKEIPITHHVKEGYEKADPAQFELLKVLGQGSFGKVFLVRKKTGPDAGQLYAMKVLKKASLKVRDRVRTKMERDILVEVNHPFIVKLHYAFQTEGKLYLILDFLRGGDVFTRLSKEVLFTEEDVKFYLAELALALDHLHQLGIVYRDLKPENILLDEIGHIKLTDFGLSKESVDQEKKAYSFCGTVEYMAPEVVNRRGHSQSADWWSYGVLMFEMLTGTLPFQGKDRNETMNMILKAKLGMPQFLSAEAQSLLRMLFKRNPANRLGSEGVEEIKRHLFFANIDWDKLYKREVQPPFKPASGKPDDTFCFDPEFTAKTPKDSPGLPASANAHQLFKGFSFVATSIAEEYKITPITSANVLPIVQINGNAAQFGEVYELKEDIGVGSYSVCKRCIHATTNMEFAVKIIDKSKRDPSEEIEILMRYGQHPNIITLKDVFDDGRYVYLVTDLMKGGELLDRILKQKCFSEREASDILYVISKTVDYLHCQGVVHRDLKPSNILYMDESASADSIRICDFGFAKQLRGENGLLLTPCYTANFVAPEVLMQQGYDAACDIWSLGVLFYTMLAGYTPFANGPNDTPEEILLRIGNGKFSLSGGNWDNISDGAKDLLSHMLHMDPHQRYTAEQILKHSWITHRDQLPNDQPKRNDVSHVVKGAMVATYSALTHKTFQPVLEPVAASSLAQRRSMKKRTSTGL

Compound	inhibition [1] [%]	inhibition [2] [%]	inhibition [3] [%]	inhibition [4] [%]	inhibition [5] [%]	inhibition [6] [%]	inhibition [7] [%]	inhibition [8] [%]	inhibition [9] [%]	inhibition [10] [%]	inhibition [11] [%]	inhibition [12] [%]	inhibition [13] [%]	inhibition [14] [%]	inhibition [15] [%]	inhibition [16] [%]	inhibition [17] [%]	inhibition [18] [%]	inhibition [19] [%]	inhibition [20] [%]
COc1cc2ncn(-c3cc(O[C@@H](C)c4ccccc4Cl)c(C(N)=O)s3)c2cc1OC	6.8	3.98	4.72	4.32	3.95	4.22	7.31	3.57	10.6	1.04	5.06	3.52	22.4	8.66	44	19.4	58.9	1.43	1.53	1.15
O=C(Nc1n[nH]c2nc(-c3ccco3)c(Br)cc12)C1CC1	2.56	3.35	3.09	0.84	-4.73	2.77	3.45	3.65	3.4	1.15	5.5	-2.45	4.11	3	12.9	3.32	11.5	0.93	1.36	4.38
COc1ccc(-c2ccncc2)cc1C(N)=O	3.03	2.81	3.03	2.33	1.26	2.05	6.23	2.82	5.78	7.48	4.51	1.88	5.44	3.31	4.66	4.68	8.59	-0.75	1.22	1.71
Cc1ccc(C(=O)NC2CCCCC2)cc1-c1ccc(C(=O)NCC2CC2)cc1	1.2	3.14	2.69	1.32	-1.56	2.99	0.67	2.86	0.6	3.32	1.51	2.83	2.62	2.63	0.64	1.87	-1.13	3.13	2.73	4.8
O=C1NC(=O)C(c2ccccc2Cl)=C1Nc1cccc(O)c1	7.12	1.25	2.8	0.71	1.41	4.44	0.72	1.85	5.89	-0.21	4.22	0.82	12.4	1.18	6.4	1.63	8.81	1.44	4.28	3.22
CS(=O)(=O)CCNCc1ccc(-c2ccc3ncnc(Nc4ccc(OCc5ccccc5)c(Cl)c4)c3c2)o1	0.49	0.96	1.58	2.63	0.46	-0.5	1.84	-1.82	-0.45	3.82	0.49	0.49	1.58	0.43	-0.39	0.27	2.32	-0.75	1.29	-1.33
CS(=O)(=O)CCNCc1nc(-c2ccc3ncnc(Nc4ccc(F)c(Cl)c4)c3c2)cs1	1.36	0.28	4.55	2.82	-2.15	3.08	2.67	2.39	1.3	-4.68	1.32	2.92	2	0.92	1.59	2.32	6.52	1.26	1.23	5.16
